Source: PubChem
PAFAH1B2 inh – inhibitors of human PAFAH1B2; recombinant PAFAH1B2, FP-rhodamine activity probe, fluorescence polarization; actives 1.2% (n = 340,000); AID 492953; inhibition, % at 3.39 µM; P68402;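 active = inhibition above the mean of all tested compounds plus 3 SD, cut at about 24% in these data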;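 also: 0% = enzyme with DMSO and 100% = wells lacking PAFAH1B2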
Target sequence (P68402 whole entry, looked up): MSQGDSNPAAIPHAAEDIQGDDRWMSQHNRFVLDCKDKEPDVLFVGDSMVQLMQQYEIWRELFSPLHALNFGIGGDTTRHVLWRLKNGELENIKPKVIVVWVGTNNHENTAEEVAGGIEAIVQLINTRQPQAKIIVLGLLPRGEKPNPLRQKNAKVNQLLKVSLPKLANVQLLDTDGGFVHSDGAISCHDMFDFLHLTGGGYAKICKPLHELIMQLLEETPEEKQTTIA
PAFAH2 inh – inhibitors of human PAFAH2 | Q99487 | AID 492956 | inhibition, % at 3.39 µM | actives 0.99% (n = 340,000) | recombinant PAFAH2, FP-rhodamine activity probe, fluorescence polarization;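 active = inhibition above the mean over all tested compounds plus 3 SD, cut at about 30% in these data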;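 also: inhibitors block probe labeling of enzyme so polarization drops; 0% = enzyme with DMSO and 100% = wells lacking PAFAH2 protein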
PAFAH1B3 FP inh – PAFAH1B3 (human) inhibition; inhibition, % at 3.39 µM; AID 492972; Q15102; recombinant PAFAH1B3, FP-rhodamine probe, fluorescence polarization; actives 0.28% (n = 340,000);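 active = inhibition above the screen-wide average of all tested compounds plus 3 SD, cut at about 25% in these data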;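 also: 0% = enzyme with DMSO only and 100% = wells lacking PAFAH1B3 protein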
Target sequence (Q15102 whole entry, looked up): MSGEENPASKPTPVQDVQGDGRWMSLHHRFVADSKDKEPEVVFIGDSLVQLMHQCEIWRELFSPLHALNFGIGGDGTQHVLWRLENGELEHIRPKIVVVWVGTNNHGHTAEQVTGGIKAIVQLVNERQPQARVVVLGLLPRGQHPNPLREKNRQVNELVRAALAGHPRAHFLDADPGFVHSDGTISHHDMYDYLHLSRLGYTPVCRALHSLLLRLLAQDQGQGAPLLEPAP
PKA-R2B activ – PKA-R2B complex activation. P22694+P31323. PKA-R2B holoenzyme dissociation, Cy5-IP20 fluorescence polarization; R2B truncated from residue 108, S112A mutant; 0% DMSO only, 100% 113 µM cGMP. activation, % at 11.4 µM. actives 0.079% (n = 340,000);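 active = activation above a cutoff set at the mean over all compounds plus 3 SD, cut at about 18% in these data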;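 also: higher means more holoenzyme dissociation and a rise in polarization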
PKA-R1A act – activators of PKA-R1A complex | actives 0.083% (n = 340,000) | PKA-R1A dissociation, Cy5-IP20 fluorescence polarization; scaled: DMSO 0%, 113 µM cGMP 100% | activation, % at 11.4 µM | AID 504707 | P00514+P68181;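 active = percent activation above the mean of all tested compounds plus 3 SD, cut at about 19% in these data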;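 also: higher means more PKAc released from R1A so a rise in polarization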
pPAFAH FP inh – inhibitors of human plasma PAF acetylhydrolase (pPAFAH) | actives 1.5% (n = 330,000) | inhibition, % at 3.39 µM | recombinant pPAFAH, FP-rhodamine probe fluorescence polarization;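 active = inhibition above the mean inhibition across the screen plus 3 SD, cut at about 25% in these data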;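 also: inhibitors block binding of the rhodamine activity-based probe so polarization drops; 0% = enzyme with DMSO and 100% = wells lacking pPAFAH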
PAFAH2 FP conf – confirmation of human PAFAH2 inhibitors; shares compounds with PAFAH2 inh; recombinant PAFAH2, FP-rhodamine activity probe, fluorescence polarization; inhibition, % at 3.39 µM; actives 65% (n = 2,300); AID 493030;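 active = mean inhibition over three repeats above a set limit taken from the earlier primary screen, cut at about 30% in these data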;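 also: inhibitor blocks binding of rhodamine activity probe so polarization falls; 0% = enzyme with DMSO and 100% = wells lacking PAFAH2 protein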
The depositor's hits bear a star; x = no result shown. Rows were chosen to be rich in hits. Some 2.6% of all compounds tested hit in one or more screens of this group.

SMILES | PAFAH1B2 inh | PAFAH2 inh | PAFAH1B3 FP inh | PKA-R2B activ | PKA-R1A act | pPAFAH FP inh | PAFAH2 FP conf
CCc1cc2c(=O)oc(-c3ccc(Br)cc3)nc2s1 | -2 | 78* | 0 | -2 | -6 | x | 67*
CC1=NN(c2ccccc2)C(=O)C1=Cc1ccccc1 | x | x | x | -9 | -6 | x | x
C=CCNC(=O)C1CC2Cn3c(nc4cc(Cl)c(Cl)cc43)C2N1C (configuration not stated) | 6 | -5 | 14 | -5 | -15 | 7 | x
O=CNc1c(Cl)cc2c(c1Cl)Cc1cc([N+](=O)[O-])ccc1-2 | 3 | 0 | 10 | -4 | 9 | x | x
COc1cc(/C=C2\C(=O)ON=C2c2ccccc2)cc(Br)c1O | 2 | 59* | -6 | -9 | -4 | 3 | 61*
O=C(OCc1cn(-c2ccc(Cl)cc2)nn1)c1ccccc1 | 5 | 69* | 4 | -6 | -1 | 10 | 69*
CC(=O)c1c(C)[nH]c(C(=O)OCC(=O)Nc2cccc(S(=O)(=O)N(C)C)c2)c1C | 11 | 31* | 9 | 4 | -3 | -5 | 31*
Oc1cc2c(cc1C(c1ccc(Cl)c(Cl)c1)N1CCCC1)OCO2 (configuration not stated) | 4 | 9 | 4 | -5 | 6 | x | x
COc1cc(C(=O)OCC(=O)N2CCCCC2C)ccc1OCc1c(C)noc1C (configuration not stated) | 2 | 32* | 1 | -4 | 7 | 5 | 13
COC(=O)C1C2C=CC3(CN(CCc4ccccc4)C(=O)C13)O2 (configuration not stated) | 0 | -4 | 0 | 0 | 8 | 2 | x
O=C(NCc1ccccc1)c1ccc2nccnc2c1 | 7 | 3 | 18 | 1 | -6 | 4 | x
CC(=O)c1ccc(NC(=O)COC(=O)C2C3CC4OC(=O)C2C4C3)cc1 (configuration not stated) | -6 | 25 | 6 | -5 | 2 | 0 | x
Cn1cnnc1Sc1ccc(C(=O)OCC(=O)Nc2ccccc2)cc1[N+](=O)[O-] | 0 | 59* | 0 | 5 | -2 | 7 | 41*
CC(C)NC(=O)COC(=O)/C=C/c1ccco1 | -1 | 22 | 4 | 7 | 0 | 5 | x
CC1CCCCC1NC(=O)COC(=O)c1ccc2c(c1)NC(=O)CS2 (configuration not stated) | 5 | 86* | -1 | 1 | -3 | -2 | 77*
C=CCCC(=O)Nc1nc(C)c(-c2csc(Nc3cccc(OC)c3)n2)s1 | 3 | 6 | 15 | -4 | -13 | 11 | x
COc1ccc(NS(=O)(=O)c2ccc(Cl)c(NC(=O)c3ccccc3F)c2)cc1 | -2 | 1 | 1 | 0 | -9 | 7 | x
CC(NC(=O)c1ccc(N(C)C)cc1)C1CC2CCC1C2 (configuration not stated) | 12 | 46* | 0 | 7 | 9 | x | 33*
Cc1ccc(S(=O)(=O)N2CCOCC2)cc1NC(=O)COC(=O)c1cnc(Cl)c(Cl)c1 | -1 | 7 | 3 | 1 | 2 | x | x
COc1ccc2oc(C(=O)OCC(=O)NC(C)(C#N)C3CC3)c(C)c2c1 (configuration not stated) | 3 | 47* | 8 | -4 | -5 | 12 | 41*
CCC(C)NC(=O)COC(=O)c1csc2c1CCCC2 (configuration not stated) | 5 | 57* | -6 | -9 | -8 | 6 | 47*
CCCCNC(=O)c1onc(CSc2ccccc2)c1C(=O)NCCCC | 5 | 5 | 3 | -9 | -5 | 5 | x
Cc1ccc(C(=O)OCC(=O)Nc2ccccc2)cc1NC(=O)c1ccco1 | -7 | 82* | 1 | 6 | -8 | 8 | 81*
CCN(C(=O)CSc1ccc2c(c1)OCCO2)C1CCS(=O)(=O)C1 (configuration not stated) | 1 | -3 | 8 | 4 | -8 | 1 | x
O=C(COC(=O)c1ccccc1F)NC1CCCC1 | 3 | 64* | 4 | 2 | -3 | 16 | 60*
SMILES | PAFAH1B2 inh | PAFAH2 inh | PAFAH1B3 FP inh | PKA-R2B activ | PKA-R1A act | pPAFAH FP inh | PAFAH2 FP conf
Oc1ccccc1/C=N/NC(=S)NC1CC2CCC1C2 (configuration not stated) | 11 | 60* | 6 | -9 | -2 | 12 | 28
C=CCn1c(N)c(C(=O)OC(C)CC)c2nc3ccccc3nc21 (configuration not stated) | -1 | -8 | 5 | -4 | -1 | x | x
Cc1ccc(SC[C@H](C)CN2CC[C@H](C(C)(C)C)CCC2=O)cc1 | 10 | -3 | 6 | -4 | -11 | 0 | x
Cc1ccc(C(=O)O/N=C(\N)Cc2cccc3ccccc23)cc1 | -2 | 67* | -5 | -4 | -5 | 10 | 74*
O=C(COC(=O)C1CC1)Nc1ccc(Cl)cn1 | 5 | 31* | 1 | -2 | 10 | 4 | 27
Cc1ccc(S(=O)(=O)NCCN=Cc2ccc(N(C)C)cc2)cc1 | 1 | -21 | 4 | 1 | 5 | 5 | x
O=C(Cc1ccc(Cl)cc1)OCC(=O)N1CCCCCC1 | 21 | 3 | 7 | -6 | 1 | 4 | x
CCC(=O)N1CCc2cc(S(=O)(=O)N3CCN(c4cc(Cl)ccc4C)CC3)ccc21 | 2 | -2 | 3 | 0 | -8 | 3 | x
COc1ccc(NC(=O)CN(C)C(=O)C(CCSC)NC(=O)c2ccccc2)cc1 (configuration not stated) | -4 | 3 | -1 | 9 | 5 | 2 | x
COc1ccc(C/C(N)=N/OC(=O)c2ccc(Cl)cc2)cc1 | 5 | 51* | 5 | 5 | 12 | 5 | 39*
CC(NC(=O)C(NS(=O)(=O)c1cccs1)C(C)C)c1ccc(S(N)(=O)=O)cc1 (configuration not stated) | 0 | -2 | 0 | -3 | -6 | 0 | x
COCCn1c(C)c(C)c2c(NCCc3ccccc3)ncnc21 | 6 | 1 | 9 | -2 | -6 | x | x
Cc1ccccc1-c1nc2sc3c(c2c(=O)o1)CCC3 | -2 | 76* | 9 | 3 | -8 | 17 | 80*
CCOCCn1c(=O)c2c(nc3n2CCCN3CCc2ccccc2)n(C)c1=O | 3 | -8 | -3 | -6 | -8 | 4 | x
CN(C)c1cccc(C(=O)NCCCn2ccc3ccccc32)c1 | 12 | -2 | -1 | -1 | 4 | 10 | x
COc1ccc(C(=O)Nc2cccc(/C=C(\CCC(=O)O)c3nc4ccccc4s3)c2)cc1 | 2 | -15 | 5 | -1 | -8 | 11 | x
Nc1ncccc1C(=O)OCC(=O)NC1CCCCCC1 | 5 | 42* | 9 | -3 | -6 | 6 | 25
Cc1ccc(N2CC(C(=O)NC(C)CCc3ccccc3)CC2=O)cc1 (configuration not stated) | 9 | 4 | 14 | -5 | 2 | 0 | x
